Values without a mark were called inactive. Records with an inconclusive call do not appear. The source made the active and inactive calls. Calls follow the shape of the dose curve; as a rule, active = well fitted curve in the direction sought with a large enough effect in the repeat runs; inconclusive = weak or mixed curves; inactive = no such curve, though single readings can be large; an effect the other way counts as inactive or inconclusive.

The nature of experiment [1]: Caspase-3/7 induction in HepG2 cells by small molecules, qHTS cell viability counter screen (AID 1346981). Also: series mostly up to about 92 µM; nearly all actives have a fitted effect of over 30% in size. The method, boiled down: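 Fluorescence read-out of live-cell protease activity (CellTiter-Fluor) after 1 hr with reagent. This was measured in the same wells as the caspase-3/7 luminescence, on HepG2 cells exposed to DMSO-dissolved compounds for 16 hr at 37 C.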
A general note: qHTS replaces the single test concentration by a dilution series.

The target in experiment [2] is Nuclear receptor subfamily 1 group I member 2 (Rattus norvegicus) (UniProt Q9R1A7). The experiment can be described thus: Rat pregnane X receptor (rPXR) activation by small molecules, qHTS assay (AID 1346983). Also: nearly all actives have a fitted effect of over 20% in size. Also: potency is read from the fitted curve at half-maximal effect. As to conditions: rPXR luciferase reporter cells, One-Glo luminescence, 24 h; max activation: stronger effect = higher value. The essentials:
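Cell-based rPXR activation assay: rPXR cells, 2,000 per well, rested 5hr at 37 C, then exposed to compounds in DMSO for 24 hr at 37 C. Luciferase activity read by One-Glo luminescence after 30 min at room temperature.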

In experiment [3] the target is Nuclear receptor subfamily 1 group I member 2 (Homo sapiens) (UniProt O75469). Description: CYP3A4 induction through human pregnane X receptor (PXR) by small molecules, qHTS assay (AID 1346984). Also: nearly all actives have a fitted effect of over 40% in size. Also: potency is read from the fitted curve at half-maximal effect. The method, boiled down:
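HepG2-derived DPX-2 line carrying PXR plus a CYP3A4-promoter luciferase reporter; cells plated 5 hr, compound-exposed 24 hr at 37C. CYP3A4 activity probed with 3uM (final) Luciferin-IPA for 3hr, then luciferase read after One-Glo.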

The target is the same in experiment [4]. The experiment can be described thus: Human pregnane X receptor (PXR) activation by small molecules, qHTS assay (AID 1346985). Also: nearly all actives have a fitted effect of over 40% in size. The essentials:
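DPX-2 cells (HepG2 co-transfected with a PXR response element and a CYP3A4-promoter luciferase construct) were seeded at 2,000 per well, rested 5 hr at 37C, then exposed to DMSO-dissolved compounds for 24 hr. Activation was read as luciferase luminescence.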

In experiment [5] the target is Cytochrome P450 2D6 (Homo sapiens) (UniProt P10635). Description: Cytochrome P450 Family 2 Subfamily D Member 6 (CYP2D6) small molecule antagonists: luciferase reporter qHTS assay (AID 1671196). Also: nearly all actives have a fitted effect of over 50% in size. Also: potency is read from the fitted curve at half-maximal effect. The essentials: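 Luminogenic proluciferin substrate, CYP2D6 enzyme; 10 min RT preincubation with compound, NADPH regeneration system added, 1 h RT. Stop/detection reagent, 20 min RT, luminescence read (RLU). Signal proportional to CYP activity.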
Cytochrome P450 2D6 (Homo sapiens), sequence (P10635 whole entry, looked up): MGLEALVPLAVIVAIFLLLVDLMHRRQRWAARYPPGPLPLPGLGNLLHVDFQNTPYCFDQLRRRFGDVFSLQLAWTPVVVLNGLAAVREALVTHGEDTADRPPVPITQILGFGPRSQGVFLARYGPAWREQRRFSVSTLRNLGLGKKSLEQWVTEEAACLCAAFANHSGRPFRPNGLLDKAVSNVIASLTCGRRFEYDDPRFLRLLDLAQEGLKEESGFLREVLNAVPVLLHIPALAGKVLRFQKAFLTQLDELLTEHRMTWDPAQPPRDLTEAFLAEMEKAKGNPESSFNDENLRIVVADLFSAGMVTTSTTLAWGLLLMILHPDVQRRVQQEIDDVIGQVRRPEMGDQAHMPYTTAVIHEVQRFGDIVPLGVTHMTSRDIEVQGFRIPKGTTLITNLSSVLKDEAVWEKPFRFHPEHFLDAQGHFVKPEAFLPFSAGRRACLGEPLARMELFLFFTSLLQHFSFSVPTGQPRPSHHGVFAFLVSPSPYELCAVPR
(In general: Reporter assays use an easily measured gene product as a stand-in for the process of interest.)

For experiment [6], the target named is Cytochrome P450 2C19 (Homo sapiens) (UniProt P33261). The experiment can be described thus: Cytochrome P450 Family 2 Subfamily C Member 19 (CYP2C19) small molecule antagonists: luciferase reporter qHTS assay (AID 1671197). Also: nearly all actives have a fitted effect of over 65% in size. Also: potency is read from the fitted curve at half-maximal effect. The essentials:
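First, compounds are pinned into enzyme-substrate mix and held 10 min at room temperature. Second, NADPH regeneration solution is added and plates incubate 1 h at 37C. Third, detection reagent is added and luminescence read after 20 min.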

Experiment [7] deals with Cytochrome P450 2C9 (Homo sapiens) (UniProt P11712). Description: Cytochrome P450 Family 2 Subfamily C Member 9 (CYP2C9) small molecule antagonists: luciferase reporter qHTS assay (AID 1671198). Also: series mostly up to about 120 µM; nearly all actives have a fitted effect of over 50% in size. The method, boiled down: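 P450-Glo proluciferin substrate with CYP2C9 enzyme; 10 min RT preincubation, then NADPH regeneration 1 h at 37C; luciferin detection reagent 20 min RT, luminescence in relative luminescence units.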
Cytochrome P450 2C9 (Homo sapiens), sequence (P11712 whole entry, looked up): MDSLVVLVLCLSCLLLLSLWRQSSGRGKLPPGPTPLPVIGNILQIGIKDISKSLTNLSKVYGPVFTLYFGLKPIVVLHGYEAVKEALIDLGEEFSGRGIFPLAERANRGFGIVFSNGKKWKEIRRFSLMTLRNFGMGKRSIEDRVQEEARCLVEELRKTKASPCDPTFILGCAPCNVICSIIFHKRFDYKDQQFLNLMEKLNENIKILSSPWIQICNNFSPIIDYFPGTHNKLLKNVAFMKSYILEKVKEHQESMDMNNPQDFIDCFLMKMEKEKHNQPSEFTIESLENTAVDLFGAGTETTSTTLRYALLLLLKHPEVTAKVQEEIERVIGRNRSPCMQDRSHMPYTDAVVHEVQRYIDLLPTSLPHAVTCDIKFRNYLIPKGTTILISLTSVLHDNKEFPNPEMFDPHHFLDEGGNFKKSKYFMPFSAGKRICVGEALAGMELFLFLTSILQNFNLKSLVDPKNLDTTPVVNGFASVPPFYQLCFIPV

For experiment [8], the target named is Cytochrome P450 1A2 (Homo sapiens) (UniProt P05177). Description: Cytochrome P450 Family 1 Subfamily A Member 2 (CYP1A2) small molecule antagonists: luciferase reporter qHTS assay (AID 1671199). Also: nearly all actives have a fitted effect of over 50% in size. Also: potency is read from the fitted curve at half-maximal effect. The method, boiled down:
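Luminescence readout (relative luminescence units) after luciferin detection reagent, 20 min RT. Preceded by 1 h room-temperature CYP1A2 reaction with NADPH regeneration solution following 10 min compound preincubation with enzyme and proluciferin substrate. Furafylline positive control.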

Experiment [9] has as its target Voltage-gated inwardly rectifying potassium channel KCNH2 (Homo sapiens) (UniProt Q12809). Description: Human Ether-a-go-go-Related Gene (hERG) channel small molecule antagonists: fluorescence cell-based qHTS assay (AID 1671200).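 Also: hERG-expressing U2OS cells given a thallium stimulus after FluxOR II dye loading; series mostly up to about 77 µM; nearly all actives have a fitted effect of over 50% in size.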 The essentials: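 Kinetic two-minute fluorescence traces, sampled at 1 s, were collected following thallium stimulus of U2OS cells (1000 per well) that had been cultured overnight at 37 C and loaded with FluxOR II.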
(In general: hERG is a cardiac potassium channel; its block is linked to QT prolongation.)

In experiment [10] the target is Cytochrome P450 3A4 (Homo sapiens) (UniProt P08684). Description: Cytochrome P450 Family 3 Subfamily A Member 4 (CYP3A4) small molecule antagonists: luciferase reporter qHTS assay (AID 1671201). The method, boiled down: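 Proluciferin-to-luciferin conversion by CYP3A4, NADPH-regenerated, 1 h RT; luminescence read as RLU. Ketoconazole as control.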
Cytochrome P450 3A4 (Homo sapiens), sequence (P08684 whole entry, looked up): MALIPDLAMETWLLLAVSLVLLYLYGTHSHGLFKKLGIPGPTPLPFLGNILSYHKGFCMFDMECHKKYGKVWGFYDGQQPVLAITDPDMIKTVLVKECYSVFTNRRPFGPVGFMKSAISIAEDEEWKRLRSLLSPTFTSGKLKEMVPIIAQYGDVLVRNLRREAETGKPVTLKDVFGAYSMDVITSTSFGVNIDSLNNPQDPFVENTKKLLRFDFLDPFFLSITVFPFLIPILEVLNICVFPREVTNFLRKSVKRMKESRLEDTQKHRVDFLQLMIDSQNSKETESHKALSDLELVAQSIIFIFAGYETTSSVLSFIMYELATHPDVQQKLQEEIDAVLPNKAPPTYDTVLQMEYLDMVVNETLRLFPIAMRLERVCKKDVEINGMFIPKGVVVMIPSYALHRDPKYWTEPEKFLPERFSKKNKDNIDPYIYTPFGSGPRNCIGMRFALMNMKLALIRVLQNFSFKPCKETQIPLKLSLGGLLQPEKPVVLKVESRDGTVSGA
The nature of experiment [11]: Caspase-3/7 induction in CHO-K1 cells by small molecules, qHTS cell viability counter screen (AID 1346979). Also: nearly all actives have a fitted effect of over 35% in size. Also: potency is read from the fitted curve at half-maximal effect. The method, boiled down:
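CellTiter-Fluor viability check, qHTS format: wild-type CHO-K1, 16hr compound treatment, 1hr reagent incubation, fluorescence read.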

A short description of experiment [12]: Caspase-3/7 induction in CHO-K1 cells by small molecules, qHTS assay (AID 1346980). Also: nearly all actives have a fitted effect of over 15% in size. The essentials: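 Wild-type CHO-K1 cells exposed to compounds for 17hr at 37 C, 5% CO2. Caspase-3/7 activity then measured by Caspase-Glo 3/7 luminescence after 30min at room temperature.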
The target of experiment [13] is Nuclear receptor subfamily 1 group I member 2 (Homo sapiens) (UniProt O75469). The experiment can be described thus: Human pregnane X receptor (PXR) small molecule agonists, qHTS assay (AID 1346982). Also: nearly all actives have a fitted effect of over 35% in size. Also: potency is read from the fitted curve at half-maximal effect. The method, boiled down:
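HepG2 PXR-Luc reporter line, 5% charcoal-stripped FBS; 5 hr pre-incubation, compound (DMSO) 24 hr at 37 C/5% CO2; ONE-Glo 30 min RT; luminescence read-out.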
% is scaled to controls: 0 for no effect and ±100 for the full control effect.

Nuclear receptor subfamily 1 group I member 2 (Rattus norvegicus), sequence (Q9R1A7 whole entry, looked up): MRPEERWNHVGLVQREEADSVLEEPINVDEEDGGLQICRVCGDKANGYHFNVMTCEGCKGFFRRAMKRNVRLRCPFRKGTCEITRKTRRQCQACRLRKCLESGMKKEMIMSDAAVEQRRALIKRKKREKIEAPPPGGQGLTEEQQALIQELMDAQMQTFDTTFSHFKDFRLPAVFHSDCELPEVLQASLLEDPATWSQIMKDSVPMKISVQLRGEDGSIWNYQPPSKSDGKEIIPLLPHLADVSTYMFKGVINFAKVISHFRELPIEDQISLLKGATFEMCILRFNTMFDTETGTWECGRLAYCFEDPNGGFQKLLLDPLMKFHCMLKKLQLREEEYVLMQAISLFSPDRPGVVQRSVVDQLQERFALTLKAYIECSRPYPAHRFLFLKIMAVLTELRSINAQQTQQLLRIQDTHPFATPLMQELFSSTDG
Nuclear receptor subfamily 1 group I member 2 (Homo sapiens), sequence (O75469 whole entry, looked up): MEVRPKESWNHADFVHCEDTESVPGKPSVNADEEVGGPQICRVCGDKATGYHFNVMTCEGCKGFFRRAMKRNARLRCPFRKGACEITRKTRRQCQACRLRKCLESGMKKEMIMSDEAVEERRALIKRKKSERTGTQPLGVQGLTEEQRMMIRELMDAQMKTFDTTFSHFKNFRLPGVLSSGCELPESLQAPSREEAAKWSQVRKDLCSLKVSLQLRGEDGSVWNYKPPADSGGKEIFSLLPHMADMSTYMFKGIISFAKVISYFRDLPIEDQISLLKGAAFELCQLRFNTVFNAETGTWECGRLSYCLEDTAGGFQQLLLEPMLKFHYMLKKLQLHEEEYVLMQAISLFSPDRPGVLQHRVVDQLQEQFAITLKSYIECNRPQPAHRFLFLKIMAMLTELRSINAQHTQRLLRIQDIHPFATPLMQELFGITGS
Voltage-gated inwardly rectifying potassium channel KCNH2 (Homo sapiens), sequence (Q12809 whole entry, looked up): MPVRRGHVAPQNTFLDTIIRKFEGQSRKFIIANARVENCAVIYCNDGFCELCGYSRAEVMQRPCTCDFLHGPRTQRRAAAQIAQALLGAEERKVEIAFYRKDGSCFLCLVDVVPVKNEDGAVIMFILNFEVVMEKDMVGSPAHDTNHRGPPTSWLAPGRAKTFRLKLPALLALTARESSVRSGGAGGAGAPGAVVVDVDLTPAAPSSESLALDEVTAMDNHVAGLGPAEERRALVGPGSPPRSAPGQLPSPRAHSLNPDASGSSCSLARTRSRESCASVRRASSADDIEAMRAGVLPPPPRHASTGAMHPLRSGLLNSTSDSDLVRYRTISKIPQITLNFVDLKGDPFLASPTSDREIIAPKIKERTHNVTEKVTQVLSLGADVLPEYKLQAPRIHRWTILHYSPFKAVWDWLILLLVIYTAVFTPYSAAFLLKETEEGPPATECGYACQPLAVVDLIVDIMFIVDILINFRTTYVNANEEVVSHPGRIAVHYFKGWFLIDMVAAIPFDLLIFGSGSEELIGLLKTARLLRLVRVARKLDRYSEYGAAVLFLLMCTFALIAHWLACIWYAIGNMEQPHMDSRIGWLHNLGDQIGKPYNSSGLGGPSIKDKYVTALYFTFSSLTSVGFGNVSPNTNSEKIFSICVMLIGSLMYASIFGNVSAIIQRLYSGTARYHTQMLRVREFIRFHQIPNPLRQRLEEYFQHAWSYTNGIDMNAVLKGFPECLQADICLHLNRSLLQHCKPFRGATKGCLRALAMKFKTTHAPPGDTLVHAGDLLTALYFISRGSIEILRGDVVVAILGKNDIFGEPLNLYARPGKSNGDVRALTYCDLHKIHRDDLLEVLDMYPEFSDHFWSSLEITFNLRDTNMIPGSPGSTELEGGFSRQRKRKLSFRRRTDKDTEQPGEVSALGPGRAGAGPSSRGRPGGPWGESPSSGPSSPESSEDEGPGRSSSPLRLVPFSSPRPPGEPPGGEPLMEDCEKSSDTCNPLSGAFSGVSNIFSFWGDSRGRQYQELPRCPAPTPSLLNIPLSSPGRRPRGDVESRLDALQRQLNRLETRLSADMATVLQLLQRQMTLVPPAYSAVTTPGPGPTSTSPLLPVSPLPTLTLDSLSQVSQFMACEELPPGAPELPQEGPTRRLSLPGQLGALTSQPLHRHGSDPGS
Cytochrome P450 1A2 (Homo sapiens), sequence (P05177 whole entry, looked up): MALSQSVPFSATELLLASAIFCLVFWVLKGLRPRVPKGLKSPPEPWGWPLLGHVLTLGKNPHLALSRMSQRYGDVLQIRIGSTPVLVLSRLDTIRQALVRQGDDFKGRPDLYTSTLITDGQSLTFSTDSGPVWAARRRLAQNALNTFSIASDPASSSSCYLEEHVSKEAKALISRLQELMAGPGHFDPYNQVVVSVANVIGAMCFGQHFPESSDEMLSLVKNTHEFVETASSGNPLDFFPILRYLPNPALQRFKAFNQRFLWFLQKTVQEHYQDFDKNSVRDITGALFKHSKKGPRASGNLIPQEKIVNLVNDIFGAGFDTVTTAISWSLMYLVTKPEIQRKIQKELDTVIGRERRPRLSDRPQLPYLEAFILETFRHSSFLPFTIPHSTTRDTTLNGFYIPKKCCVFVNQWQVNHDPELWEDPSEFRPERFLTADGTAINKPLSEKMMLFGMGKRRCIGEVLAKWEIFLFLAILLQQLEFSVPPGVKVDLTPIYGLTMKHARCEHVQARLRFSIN
Cytochrome P450 2C19 (Homo sapiens), sequence (P33261 whole entry, looked up): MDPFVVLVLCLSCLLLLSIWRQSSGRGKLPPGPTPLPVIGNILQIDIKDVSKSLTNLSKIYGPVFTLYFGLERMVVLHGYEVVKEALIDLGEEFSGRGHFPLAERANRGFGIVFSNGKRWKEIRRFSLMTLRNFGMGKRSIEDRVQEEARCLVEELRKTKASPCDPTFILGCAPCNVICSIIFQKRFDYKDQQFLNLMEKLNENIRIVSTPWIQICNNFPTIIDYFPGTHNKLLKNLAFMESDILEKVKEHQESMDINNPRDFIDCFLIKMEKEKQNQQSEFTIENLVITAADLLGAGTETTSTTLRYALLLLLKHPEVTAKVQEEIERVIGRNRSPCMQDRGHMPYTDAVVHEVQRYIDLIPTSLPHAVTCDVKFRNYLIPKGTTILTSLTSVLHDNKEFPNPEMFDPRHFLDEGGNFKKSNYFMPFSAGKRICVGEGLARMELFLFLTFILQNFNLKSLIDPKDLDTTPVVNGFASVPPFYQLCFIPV

Regarding `O=[N+]([O-])c1ccc(/C=N\O)o1`, the Potency result in [1], in experiment [3], in experiment [4], in [5], in experiment [6] and in [7] was “inactive” each time. The Potency result in [9] and in [10] was “inactive” throughout. Also, in experiment [2], the max activation was -2.63%. The Potency in experiment [8] was 27.5 µM (active).
For the molecule `CC(C#N)(CCC(=O)O)N=NC(C)(C#N)CCC(=O)O` (centres undefined), the Potency result in experiment [11], in experiment [1], in experiment [5], in experiment [6], in experiment [7] and in [8] was “inactive” throughout. Further, the Potency result in experiment [9] and in experiment [10] was “inactive” each time. Besides, the molecule was classed as inactive in [12].
With `CC(C)C1CCC(O)CC1` (centres undefined), the Potency entry in experiment [11], in [1], in experiment [5], in [6], in experiment [7] and in experiment [8] was “inactive” throughout. Further, the Potency result in experiment [9] and in [10] was “inactive” in each case. The outcome in experiment [12] was inactive.
For the molecule `CCOC(=O)OC(C)OC1=C(C(=O)Nc2ccccn2)N(C)S(=O)(=O)c2ccccc21` (centres undefined), the Potency entry in experiment [11], in experiment [1], in experiment [13], in experiment [3], in experiment [4] and in experiment [5] was “inactive” in each case. Moreover, the Potency result in [9] and in [10] was “inactive” each time. Moreover, the outcome in [12] was inactive. The max activation in experiment [2] is -2.57%.
Turning to `CC(=O)c1ccccc1[N+](=O)[O-]`, the Potency entry in experiment [11], in experiment [1], in experiment [5], in experiment [6], in experiment [7] and in experiment [9] was “inactive” each time. In addition, the Potency result in experiment [10] was “inactive”. The Potency in [13] is 30.1 µM (active).
Turning to `C[C@@H]1C[C@H]2[C@@H]3C[C@H](F)C4=CC(=O)C(Cl)=C[C@]4(C)[C@@]3(F)[C@@H](O)C[C@]2(C)[C@@]1(O)C(=O)CO`, the Potency result in [11], in [1], in experiment [8] and in experiment [9] was “inactive” each time. Also, in experiment [12], the molecule was called inactive. Moreover, the Potency in experiment [2] was 0.1 µM (active); in experiment [3] it was 12.6 µM (active); in experiment [6], 8.71 µM (active).
As to `C1CCC2(CCCCO2)OC1`, the Potency entry in experiment [11], in [1], in experiment [5], in experiment [6], in [7] and in [8] was “inactive” in each case. Moreover, the Potency result in [9] and in [10] was “inactive” in each case. The molecule was classed as inactive in experiment [12].
For `Clc1cc(Cl)cc(Cl)c1`, the Potency result in experiment [11], in experiment [1], in experiment [13], in [5], in experiment [7] and in experiment [9] was “inactive” each time. The Potency entry in experiment [10] was “inactive”. In [12], the call was inactive.
In the case of `CN1C(C)(C)CC(O)CC1(C)C`, the Potency result in [11], in experiment [1], in [13], in experiment [5], in experiment [6] and in [7] was “inactive” throughout. Besides, the Potency entry in experiment [9] and in [10] was “inactive” throughout. Also, the molecule was called inactive in [12].
Turning to `CC(=O)O[C@@]12CO[C@@H]1C[C@H](O)[C@@]1(C)C(=O)[C@H](O)C3=C(C)[C@@H](OC(=O)[C@H](O)[C@@H](NC(=O)OC(C)(C)C)c4ccccc4)C[C@@](O)([C@@H](OC(=O)c4ccccc4)[C@H]21)C3(C)C`, the Potency is 11.9 µM (active) in experiment [11] and 38.9 µM (active) in experiment [5]. Further, in experiment [12], the call was inactive. Further, the Potency entry in experiment [13], in experiment [3], in experiment [6], in experiment [7], in experiment [8] and in experiment [9] was “inactive” throughout.
For the molecule `CCCCCCC1CCC(=O)O1` (centres undefined), the Potency entry in experiment [11], in experiment [1], in [13], in [5], in experiment [9] and in [10] was “inactive” in each case. For the same molecule, the result in [12] was inactive.
For the molecule `CNCC(O)c1ccc(O)c(O)c1` (centres undefined), the Potency result in [11], in [1], in experiment [13] and in [9] was “inactive” each time. Also, in experiment [12], the result was inactive.
Regarding `CC(C)NNC(=O)c1ccncc1`, the Potency result in experiment [11], in [1], in experiment [13], in experiment [3], in experiment [4] and in experiment [8] was “inactive” each time. The Potency entry in experiment [10] is “inactive”. Moreover, the max activation in experiment [2] is -0.682%.

These data come from PubChem BioAssay (Tox21).
